HP1b binding inh: blocks HP1-beta chromodomain binding to methylated histone tails; P83916; AID 540317; AlphaScreen HP1-beta / biotin-H3K9me3 peptide binding; 390,000 compounds, 0.56% hits; Potency, µM (titrated, usually from 114 µM), for the others: at the top dose activity change, negative = inhibition, hits mostly inhibitors; note: potency is the fitted concentration of half-maximal effect; nearly all actives have a fitted effect of over 70% in size
Target sequence (P83916 whole entry, looked up): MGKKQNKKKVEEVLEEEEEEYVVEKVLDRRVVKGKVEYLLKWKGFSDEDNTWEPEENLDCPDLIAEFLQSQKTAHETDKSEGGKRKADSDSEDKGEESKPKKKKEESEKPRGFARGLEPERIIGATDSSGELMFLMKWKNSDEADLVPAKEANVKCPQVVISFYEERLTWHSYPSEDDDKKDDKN
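Compound inhibition of the preformed complex between 50 nM HP1-beta and 50 nM biotinylated H3K9me3 peptide was read by AlphaScreen. Buffer was PBS pH 7.4 with 0.01% Tween-20. Incubations ran 30 min at room temperature, with 10 ug/mL donor/acceptor beads.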
JMJD2A Tudor: blocks the human JMJD2A Tudor domain. O75164. AlphaScreen JMJD2A-Tudor / H3K4me3 peptide binding. Potency, µM (top dose mostly 114 µM), for inactives: at the top dose activity change, negative = inhibition, usual class: inhibitors. 390,000 compounds, 4.4% hits; note: potency is the fitted concentration of half-maximal effect; % is set by controls: 0 for no effect and ±100 for the full control effect; nearly all actives have a fitted effect of over 50% in size
BAZ2B inh: blocks human BAZ2B | Q9UIF8 | AlphaScreen BAZ2B-H3K14Ac peptide displacement | Potency, µM (titrated, usually from 114 µM), for inactives: at the top dose activity change, negative = inhibition, most hits filed as inhibitors | 360,000 compounds, 4.4% hits | AID 504333; note: potency is the fitted concentration of half-maximal effect; % is set by controls: 0 for no effect and ±100 for the full control effect; nearly all actives have a fitted effect of over 60% in size
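Complex of BAZ2B and biotin-H3K14Ac (50 nM apiece) forms over 30 min at RT, then faces library compounds up to 110 uM for another 30 min; AlphaScreen beads added, 20 min dark incubation, luminescence read.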
CtBP-E1A inh: CtBP/E1A binding inhibition. AID 651724. 340,000 compounds, 0.49% hits. AlphaScreen GST-E1A/His-CtBP binding, 1536-well; stronger effect = lower value. activity change, % (concentration not given with the values); in the data active = activity change below about -65%; inconclusive = mostly about -30% to -63%; note: % is set by controls: 0 for no effect and ±100 for the full control effect
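Protein mix (5X: 125 nM each GST-E1A, His-CtBP) was incubated with pinned compound 2 h at 37 deg C in dark, in 50 mM Tris pH 8.0 buffer with 300 mM NaCl. Glutathione donor and nickel acceptor beads followed; AlphaScreen signal read after 1 h.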
G9a block: G9a (human) methyltransferase inhibition; 350,000 compounds, 8.8% hits; Potency, µM (series often up to 102 µM), for inactives: top-dose activity, negative = inhibition, most hits filed as inhibitors; Q96KQ7; G9a H3K9 monomethylation, AlphaScreen, 2 h; note: potency is the fitted concentration of half-maximal effect; % is set by controls: 0 for no effect and ±100 for the full control effect; nearly all actives have a fitted effect of over 75% in size
Target sequence (Q96KQ7 913-1193 limits assumed): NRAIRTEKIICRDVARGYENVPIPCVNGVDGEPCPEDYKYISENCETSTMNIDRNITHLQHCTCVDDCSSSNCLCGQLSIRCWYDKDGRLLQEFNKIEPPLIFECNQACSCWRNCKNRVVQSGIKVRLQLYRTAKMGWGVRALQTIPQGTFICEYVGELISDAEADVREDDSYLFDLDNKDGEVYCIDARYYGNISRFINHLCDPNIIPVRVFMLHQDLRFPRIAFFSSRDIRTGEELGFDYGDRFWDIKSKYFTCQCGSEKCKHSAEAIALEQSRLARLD
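AlphaScreen read-out: biotin-H3K9 peptide (500 nM) methylation by 20 nM enzyme with 20 uM SAM, 2 h at room temperature after 15 min compound preincubation; anti-monomethyl H3K9 antibody plus donor/acceptor beads, 10 min dark.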
Six1-Eya2 inh: Six1/Eya2 interaction inhibition; Q15475+O00167; AlphaScreen GST-Six1/His-Eya2 binding, biochemical; stronger effect = lower value; activity change, % (no concentration beside the values); 360,000 compounds, 0.56% hits; in the data active = activity change below about -65%; inconclusive = mostly about -30% to -63%; note: % is set by controls: 0 for no effect and ±100 for the full control effect
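AlphaScreen with GST-Six1 and His-Eya2 (5X mix: 250 nM and 500 nM), glutathione donor and nickel acceptor beads; buffer 50 mM Tris pH 8.0, 300 mM NaCl, 1 mM TCEP; 1 h at 37 C in the dark.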
The depositor's hits bear a star; ? = inconclusive; . = no result given; [ ] = remark or other dose. Only some compounds are listed: those with a hit (about 10% of all), similar ones and a draw of the others. Unless noted, calls come from the whole dose curve; as a rule, active = well fitted inhibition curve with a large enough effect; inconclusive = small, poorly fitted or top-dose-only effect; inactive = no such curve, though single readings can be large or run the other way.

SMILES	HP1b binding inh	JMJD2A Tudor	BAZ2B inh	CtBP-E1A inh	G9a block	Six1-Eya2 inh
CC1(C)Cc2nc3sc(C(=O)NCCCO)c(N)c3cc2CS1	19%	-24%	?	-5	25µM*	-27
NC1=NC2(CCCCC2)N=C(Nc2ccc(F)cc2F)N1	46%	-8%	-8%	-3	28%[0.501 µM]	0
COc1cc(C2c3[nH]c4ccccc4c3C[C@@H]3C(=O)N(Cc4ccco4)CC(=O)N23)cc(OC)c1OC (stereo not given in full)	?	?	-33%	-3	21%[2.33 µM]	-8
O=C(CSc1nc2ccccc2nc1Cc1ccc(Cl)cc1)N1CCCc2ccccc21	27%[57 µM]	-14%	9%	.	9%[59 µM]	.
C/C(CCN1CCCCc2nc(C)c(C)cc21)=N\OC[C@@H](O)[C@H]1O[C@@H]2OC(C)(C)O[C@@H]2[C@H]1O	.	.	-18%	.	50µM*	.
COC(=O)c1ccccc1SCC(=O)Nc1ccc(N2CCOCC2)cc1	-5%	-21%	-25%	-3	79µM*	-16
Cn1cc(/C=C2/SC(=O)N(CC(=O)Nc3ccc4c(c3)OCO4)C2=O)c2ccccc21	13%	-1%	-1%	4	26%	0
O=C(c1ccc2[nH]c3c(c2c1)CCCC3)N1CCN(c2ccc(F)cc2)CC1	?	32µM*	40µM*	-3	?	-24
O=S(c1ccccc1O)S(=O)c1ccccc1O (stereo not given)	3.5µM*	0.79µM*	.	-6	.	-24
C=CCn1c(C)c(/C=C/c2cc[n+](C)cc2)c2ccccc21	24%	-8%	3%	8	45µM*	8
CCOc1ccc(-n2c(SCC(=O)c3ccccc3)nc3c([nH]c4ccccc43)c2=O)cc1	42%[57 µM]	-28%	32%	.	2%[59 µM]	.
S=C(NCCCCc1ccccc1)NCc1ccccc1	46%	-10%	-22%	-13	55%	4
CC(C)CNC(=O)COC(=O)c1c2c(nc3ccccc13)/C(=C\c1cccs1)CC2	112%	40%	.	42	.	42
N#Cc1c(-c2ccco2)c2c([nH]c1=S)CCCC2	-22%	28µM*	1%	-28	?	?
COc1ccc(CNCc2c(C(=O)O)n(Cc3ccc(F)cc3)c3cc(C)ccc23)cc1OC	8%	-15%	-20%	.	-8%[59 µM]	.
NS(=O)(=O)c1ccc(CCNC(=O)CCCCCNc2nc(=S)[nH]c3ccccc23)cc1	.	.	1%	.	50µM*	.
O=C(CSC1=NCCS1)NCc1ccco1	-12%	18µM*	6%	-2	12%[12.7 µM]	-9
COc1ccccc1/C=C/C=N/NC(=O)CN1CCN(S(=O)(=O)c2ccc(C)cc2)CC1	11%	-14%	-6%	1	1%	-15
C[n+]1ccc2[nH]c3ccccc3c2c1	.	.	.	1	.	4
O=C(c1ccccc1)c1nc2c(n1O)CCCCC2	15%	-13%	79µM*	-2	56µM*	-5
COc1ccccc1-c1cc(=O)c2c(O)ccc([N+](=O)[O-])c2o1	40%	-8%	-3%	-4	-10%[59 µM]	-11
CCOC(=O)c1c(-c2ccco2)csc1NC(=O)COC(=O)c1cnccn1	?	?	50%	-21	8.9µM*	-9
CCc1ccc2oc(C(=O)Nc3cccc(C(F)(F)F)c3)cc(=O)c2c1	36%	-24%	4%	.	?	.
COc1ccc(OC)c(NC2=NC3(CCCC3)N=C(N)N2)c1	9%	-13%[57.1 µM]	-5%	?	1%[12.7 µM]	-68*
CCCn1c2ccccc2c2cnn(CC(=O)NCCc3ccc(OCC)cc3)c(=O)c21	10%	-16%	4%	.	5%[59 µM]	.
c1ccc(CN2CCC(=NNc3nc4ccccc4[nH]3)CC2)cc1	-3%	?	.	3	-34%	-16
Cc1c(NC(=O)c2cc3ccccc3oc2=O)c(=O)n(-c2ccccc2)n1C	9%	-4%	-1%	-3	25µM*	3
CCn1c(C2CCN(Cc3ccccc3)CC2)n[nH]c1=S	32%	3.5µM*	7%	-19	-51%	9
CC1Cc2cc(S(=O)(=O)NCc3ccc(Cl)cc3)ccc2N1C(=O)C1CCC1 (stereo not given)	10%	-18%	7%	.	7%[59 µM]	.

Screening results as filed in PubChem BioAssay.
